From paper PMC5540273 (PLoS ONE, 2017) come the findings set out here.

Read-outs that look alike come from different tables or passages of the source.

Test [1] has as its system FYN. The following applies: concentration: 1 μM, replicates: in singlicate; n = 1.
The subject of test [2] is GAK. As to conditions: concentration: 1 μM, replicates: in singlicate; n = 1.
For test [3], the system named is T1, GCN2(Kin.Dom.2,S808G).
T1 construct: gene EIF2AK4
The following applies: concentration: 1 μM, replicates: in singlicate; n = 1.

Test [4] relates to GRK1. As to conditions: concentration: 1 μM, replicates: in singlicate; n = 1.
Test [5] deals with T2, GRK2.
T2 construct: gene ADRBK1
As to conditions: concentration: 1 μM, replicates: in singlicate; n = 1.

Test [6] deals with T3, GRK3.
T3 construct: gene ADRBK2
As to conditions: concentration: 1 μM, replicates: in singlicate; n = 1.

For test [7], the system named is GRK4. As to conditions: concentration: 1 μM, replicates: in singlicate; n = 1.
Test [8] deals with GRK7. The following applies: concentration: 1 μM, replicates: in singlicate; n = 1.
Test [9] concerns GSK3A. As to conditions: concentration: 1 μM, replicates: in singlicate; n = 1.
In test [10] the test system is GSK3B. The following applies: n = 1.
The mark [11] stands for this setting: concentration: 1 μM, replicates: in singlicate.
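Also: KINOMEscan kinase panel screen.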

`CS(=O)(=O)c1cccc(CNc2nc(Nc3ccc4c(c3)CCC(=O)N4)ncc2C(F)(F)F)c1`: the “%Inh” value amounted to 10% in [1]; 16% in test [2]; 0% in [3]; 24% in test [4]; 0% in [5]; 0% in test [6]. Also, the “%Inh” value was found to be 0% in test [7], 0% in test [8], 55% in [9] and 0% in [10] (setting [11]).
With `COc1cccc(CC(=O)N2CCc3cc(-c4cn(C)c5ncnc(N)c45)ccc32)c1` [GSK2608899], the “%Inh” value in test [1] came out at 9%; in test [2], 31%; in test [3], 70%; in test [4], 0%; in test [5], 0%; in test [6], 0%. Also, the “%Inh” value was 9% in test [7], 0% in test [8], 0% in test [9] and 15% in [10] (setting [11]).
For the compound `COC(=O)Nc1nc2cc(Oc3ccc(NC(=O)Nc4cccc(SC)c4)cc3)ccc2[nH]1.Cl` [GW697999], the “%Inh” value in test [1] was found to be 19%; in test [2] it was 21%; in test [3], 9%; in test [4] it was 0%; in [5], 0%; in test [6], 57%. The “%Inh” value in test [7], in test [8], in [9] and in test [10] (setting [11]) was 0% throughout.
Take `CCNc1nccc(-c2c(-c3ccc(F)cc3)ncn2C2CCN(C)CC2)n1`: the “%Inh” value in test [1] is listed as 0%; in test [2], 57%; in [3], 0%; in [4], 0%; in [5], 0%; in test [6], 0%. The “%Inh” value in test [7] worked out at 0%; in [8], 0%; in test [9], 21%; in test [10] (setting [11]) it was 0%.
Regarding `NCCC(NC(=O)c1cc(Br)c(-c2ccnc3[nH]ccc23)s1)c1ccccc1.O=C(O)C(F)(F)F.O=C(O)C(F)(F)F` (stereo not drawn) [GSK1307810], the “%Inh” value is on record as 0% in [1]; 83% in test [2]; 0% in [3]; 100% in test [4]; 82% in test [5]; 96.4% in [6]. For the same compound, the “%Inh” value was 72% in test [7], 89% in [8], 0% in test [9] and 20% in test [10] (setting [11]).
Turning to `CN1CCN(Cc2ccc(NC(=O)Nc3ccc(N(C)c4ccnc(Nc5ccc(CS(C)(=O)=O)cc5)n4)cc3)cc2)CC1.Cl` [GW827654], the “%Inh” value in [1] came to 40%; in test [2] it was 36%; in [3], 17%; in [4], 9%; in test [5] it was 27%; in test [6], 21%. The “%Inh” value amounted to 86% in test [7], 3% in [8], 4% in [9] and 32% in [10] (setting [11]).
Consider `O=C(O)C(F)(F)F.O=c1[nH]ccc2nc(N[C@@H]3CCNC3)nc(Nc3ccc4c(c3)S(=O)(=O)CC4)c12` [GSK2181306], for which the “%Inh” value in test [1] turned out to be 43%; in test [2] it was 76%; in test [3], 97.3%; in test [4] it was 95.2%; in test [5], 49%; in test [6] it was 60%. For the same compound, the “%Inh” value in test [7] amounted to 88%; in [8], 65%; in [9], 97.8%; in [10] (setting [11]) it was 92.1%.
With `Cc1ccc(NC(=O)c2cccc(N3CCCCC3)c2)cc1-c1ccc(C(=O)NCC2CC2)cc1` [GSK1917008], the “%Inh” value was determined as 15% in test [1]; 11% in [2]; 15% in test [3]; 3% in [4]; 6% in [5]; 27% in test [6]. For the same compound, the “%Inh” value in [7] is listed as 10%; in test [8] it was 0%; in test [9], 27%; in test [10] (setting [11]), 10%.
`COc1cccc(C2=C(Nc3cccc(O)c3)C(=O)NC2=O)c1` [SB-390771]: the “%Inh” value in test [1] is listed as 0%; in test [2] it was 0%; in [3] it was 0%; in test [4], 4%; in test [5], 0%; in test [6], 31%. Besides, the “%Inh” value in test [7] was determined as 0%; in [8], 100%; in test [9], 0%; in test [10] (1 µM), 13%.
Regarding `CN(C)c1ncnc2nc[nH]c12` [SKF-31736], the “%Inh” value in test [1] worked out at 0%; in test [2], 0%; in test [3] it was 0%; in [4] it was 43%; in test [5], 0%; in test [6], 0%. Moreover, the “%Inh” value in test [7] turned out to be 38%; in [8], 0%; in [9], 1%; in test [10] (setting [11]), 28%.
As for `Cc1ccc(O)cc1Nc1ccnc2cc(-c3ccc(CN4CCCCC4)o3)ccc12` [GW557777], the “%Inh” value in [1] came to 99.7%; in test [2], 99.6%; in test [3] it was 0%; in [4] it was 0%; in test [5], 0%; in test [6], 0%. The “%Inh” value in test [7] is on record as 13%; in test [8], 0%; in test [9] it was 0%; in [10] (setting [11]), 0%.
In the case of `N#CC1(c2cccc(C(=O)Nc3cccc(Oc4ccc5nc(NC(=O)C6CC6)sc5n4)c3)c2)CC1`, the “%Inh” value stood at 92% in test [1]; 0% in [2]; 0% in test [3]; 12% in test [4]; 0% in test [5]; 0% in [6]. In addition, the “%Inh” value turned out to be 0% in [7], 0% in [8], 24% in test [9] and 0% in test [10] (setting [11]).
As to `Cc1ccccc1CC(=O)N1CCc2cc(-c3cn(C)c4ncnc(N)c34)ccc21` [GSK2603346], the “%Inh” value in test [1] is 32%; in [2], 32%; in test [3] it was 65%; in test [4] it was 9%; in [5], 3%; in test [6] it was 0%. Also, the “%Inh” value in test [7] is listed as 0%; in test [8] it was 0%; in test [9], 1%; in test [10] (setting [11]), 2%.
Regarding `Cc1cccc(Nc2nc(NCCN)ncc2C(N)=O)c1` [GSK1292139], the “%Inh” value in test [1] was 48%; in test [2], 65%; in [3] it was 41%; in test [4], 0%; in test [5], 0%; in test [6] it was 0%. In addition, the “%Inh” value in test [7] is 15%; in test [8] it was 0%; in test [9] it was 6%; in [10] (setting [11]), 11%.
Regarding `Nc1ncnc2scc(-c3ccc(NC(=O)Cc4cc(F)ccc4F)cc3)c12.O=C(O)C(F)(F)F` [SB-731254-M], the “%Inh” value in test [1] worked out at 0%; in test [2], 26%; in [3] it was 19%; in test [4], 24%; in test [5], 0%; in test [6], 0%. For the same compound, the “%Inh” value in [7] is 15%; in [8], 29%; in test [9], 3%; in [10] (setting [11]), 24%.
